The record followed here is PubChem BioAssay (EPA / NIEHS).

Holding throughout (settings): mRNA level, 48 h; actives raise or lower the signal
Read-out in assay [1]: MicroRNA 122 (MIR122), gene 406906
Nature of the assay: LTEA_HepaRG_MIR122: Life Technologies and Expression Analysis (LTEA) Assay for MicroRNA 122 (MIR122) using HepaRG (AID 2283516). Also: the transcript read is the microRNA miR-122. The essentials: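 HepaRG, 48 h exposure, 8-pt half-log from 100 uM, 0.5% DMSO; TaqMan qRT-PCR; bidirectional fit vs DMSO.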

Read-out in assay [2]: matrix metalloproteinase-10 (MMP10), MMP10 (gene 4319)
Nature of the assay: LTEA_HepaRG_MMP10: Life Technologies and Expression Analysis (LTEA) Assay for matrix metalloproteinase-10 (MMP10) using HepaRG (AID 2283517). In a few lines:
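HepaRG, collagen I, ~100,000 cells/well; serum-free induction medium; 48 h exposure, duplicate, 8-pt half-log to 100 uM, 0.5% DMSO. Readout: TaqMan qRT-PCR, normalized to ACTB/GAPDH/POLR2A; bidirectional fit vs DMSO.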

Read-out in a further assay: MYC, MYC (gene 4609)
In words: LTEA_HepaRG_MYC: Life Technologies and Expression Analysis (LTEA) Assay for MYC using HepaRG (AID 2283518). In a few lines: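 Differentiated human HepaRG cells, plated 48 h then switched to serum-free induction medium, were exposed in duplicate for 48 h to 8-point half-log series up to 100 uM in 0.5% DMSO. MYC mRNA measured by qRT-PCR, normalized to ACTB/GAPDH/POLR2A.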

Read-out in assay [3]: matrix metalloproteinase-3 (MMP3), MMP3 (gene 4314)
In words: LTEA_HepaRG_MMP3: Life Technologies and Expression Analysis (LTEA) Assay for matrix metalloproteinase-3 (MMP3) using HepaRG (AID 2283519). The essentials: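 Differentiated human HepaRG cells, plated 48 h on collagen I, were exposed in duplicate for 48 h in serum-free induction medium to eight half-log concentrations up to 100 uM in 0.5% DMSO. MMP3 mRNA was quantified by TaqMan qRT-PCR, normalised to ACTB, GAPDH and POLR2A.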

Read-out in assay [4]: Paternally Expressed 10 (PEG10), PEG10 (gene 23089)
Nature of the assay: LTEA_HepaRG_PEG10: Life Technologies and Expression Analysis (LTEA) Assay for Paternally Expressed 10 (PEG10) using HepaRG (AID 2283520).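 As to AC50: PEG10 transcript by qRT-PCR normalised to ACTB GAPDH and POLR2A.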 In a few lines: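 Chemicals tested on HepaRG cells for 48 h, highest concentration 100 uM. PEG10 expression assessed by qRT-PCR relative to DMSO control.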

Read-out in assay [5]: Nuclear factor NF-kappa-B p105 subunit (Homo sapiens) (UniProt P19838)
Nature of the assay: LTEA_HepaRG_NFKB1: Life Technologies and Expression Analysis (LTEA) Assay for Nuclear Factor Kappa B Subunit 1 (NFKB1) using HepaRG (AID 2283521).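 Also: TaqMan qRT-PCR transcript normalised to ACTB GAPDH and POLR2A housekeeping genes.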 In a few lines: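 Differentiated human HepaRG cells were exposed for 48 h in serum-free induction medium to eight concentrations (top 100 uM, half-log steps, 0.5% DMSO), in duplicate. NFKB1 mRNA was measured by TaqMan qRT-PCR, normalized to ACTB/GAPDH/POLR2A, and fitted bidirectionally against DMSO.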

Read-out in assay [6]: Protein phosphatase 2A (PPP2R4), PTPA (gene 5524)
In words: LTEA_HepaRG_PPP2R4: Life Technologies and Expression Analysis (LTEA) Assay for Protein phosphatase 2A (PPP2R4) using HepaRG (AID 2283522). The essentials: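 Gene-expression endpoint in HepaRG hepatic cells: 48 h treatment across eight half-log concentrations up to 100 uM in 0.5% DMSO. PPP2R4 mRNA by qRT-PCR, normalized to three endogenous control genes.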

Read-out in assay [7]: Phosphatase and tensin (PTEN), PTEN (gene 5728)
In words: LTEA_HepaRG_PTEN: Life Technologies and Expression Analysis (LTEA) Assay for Phosphatase and tensin (PTEN) using HepaRG (AID 2283523). The essentials:
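Differentiated human HepaRG cells, plated 48 h then switched to serum-free induction medium, were exposed in duplicate for 48 h to eight half-log concentrations up to 100 uM in 0.5% DMSO. PTEN mRNA measured by TaqMan qRT-PCR, normalized to ACTB/GAPDH/POLR2A, bidirectional fit versus DMSO.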

Read-out in assay [8]: Pyruvate Dehydrogenase Kinase 4 (PDK4), PDK4 (gene 5166)
In words: LTEA_HepaRG_PDK4: Life Technologies and Expression Analysis (LTEA) Assay for Pyruvate Dehydrogenase Kinase 4 (PDK4) using HepaRG (AID 2283525). The essentials: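 Differentiated human HepaRG cells, pre-cultured 48 h, were exposed in duplicate for 48 h in serum-free induction medium to eight half-log concentrations up to 100 uM in 0.5% DMSO. PDK4 mRNA was quantified by qRT-PCR, normalized to ACTB, GAPDH and POLR2A, bidirectional fitting versus DMSO.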

Read-out in assay [9]: NAD(P)H dehydrogenase [quinone] 1 (NQO1), NQO1 (gene 1728)
Nature of the assay: LTEA_HepaRG_NQO1: Life Technologies and Expression Analysis (LTEA) Assay for NAD(P)H dehydrogenase [quinone] 1 (NQO1) using HepaRG (AID 2283526). In a few lines: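 Human HepaRG hepatic cells received chemicals for 48 h in serum-free induction medium with 0.5% DMSO, up to 100 uM. Expression was assessed by TaqMan qRT-PCR against housekeeping controls and fitted bidirectionally against DMSO.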

Read-out in assay [10]: Nuclear factor erythroid 2-related factor 2 (Homo sapiens) (UniProt Q16236)
Nature of the assay: LTEA_HepaRG_NFE2L2: Life Technologies and Expression Analysis (LTEA) Assay for Nuclear factor erythroid 2-related factor 2 (NFE2L2) Transcription Factor using HepaRG (AID 2283527).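 Also: TaqMan qRT-PCR transcript level normalised to ACTB GAPDH and POLR2A housekeeping genes.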 The essentials: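 Differentiated human HepaRG cells in serum-free induction medium were exposed for 48 h to eight concentrations (top 100 uM, half-log dilutions, 0.5% DMSO), in duplicate. NFE2L2 mRNA was quantified by TaqMan qRT-PCR, normalized to ACTB, GAPDH and POLR2A, with bidirectional fitting versus DMSO.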

Read-out in assay [11]: Signal transducer and activator of transcription 3 (Homo sapiens) (UniProt P40763)
In words: LTEA_HepaRG_STAT3: Life Technologies and Expression Analysis (LTEA) Assay for Signal transducer and activator of transcription (STAT3) using HepaRG (AID 2283529). In a few lines:
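Differentiated human HepaRG cells in serum-free induction medium were exposed in duplicate for 48 h to eight half-log concentrations up to 100 uM in 0.5% DMSO. STAT3 mRNA was quantified by TaqMan qRT-PCR, normalized to ACTB, GAPDH and POLR2A, and fitted bidirectionally against DMSO.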

Read-out in assay [12]: solute carrier (SLCO1B1), SLCO1B1 (gene 10599)
In words: LTEA_HepaRG_SLCO1B1: Life Technologies and Expression Analysis (LTEA) Assay for solute carrier (SLCO1B1) using HepaRG (AID 2283530). In a few lines:
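Differentiated human HepaRG cells, plated 48 h, switched to serum-free induction medium and exposed in duplicate for 48 h to 8 half-log concentrations (top 100 uM) in 0.5% DMSO. SLCO1B1 mRNA by TaqMan qRT-PCR, normalized to ACTB/GAPDH/POLR2A.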

Read-out in assay [13]: sulfotransferase 2A1 (SULT2A1), SULT2A1 (gene 6822)
In words: LTEA_HepaRG_SULT2A1: Life Technologies and Expression Analysis (LTEA) Assay for sulfotransferase 2A1 (SULT2A1) using HepaRG (AID 2283531). The essentials: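 Differentiated human HepaRG cells in serum-free induction medium were exposed for 48 h to eight half-log concentrations (top 100 uM, 0.5% DMSO). SULT2A1 mRNA was measured by qRT-PCR, normalized to ACTB, GAPDH and POLR2A, and fitted bidirectionally against DMSO.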

Read-out in assay [14]: Transforming Growth Factor (TGFA), TGFA (gene 7039)
In words: LTEA_HepaRG_TGFA: Life Technologies and Expression Analysis (LTEA) Assay for Transforming Growth Factor (TGFA) using HepaRG (AID 2283532). In a few lines: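 Differentiated human HepaRG cells, plated 48 h then switched to serum-free induction medium, were exposed in duplicate for 48 h to 8-point half-log series from 100 uM in 0.5% DMSO. TGFA mRNA measured by qRT-PCR, normalized to ACTB/GAPDH/POLR2A, bidirectional fit versus DMSO.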

Read-out in assay [15]: Transforming Growth Factor (TGFB1), TGFB1 (gene 7040)
In words: LTEA_HepaRG_TGFB1: Life Technologies and Expression Analysis (LTEA) Assay for Transforming Growth Factor (TGFB1) Transporter using HepaRG (AID 2283533). The essentials: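 Differentiated human HepaRG cells in serum-free induction medium were exposed in duplicate for 48 h to eight concentrations (top 100 uM, half-log steps, 0.5% DMSO). TGFB1 mRNA was quantified by qRT-PCR, normalized to ACTB, GAPDH, POLR2A, and fitted bidirectionally against DMSO.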

Read-out in the next assay: TIMP1, TIMP1 (gene 7076)
In words: LTEA_HepaRG_TIMP1: Life Technologies and Expression Analysis (LTEA) Assay for TIMP1 using HepaRG (AID 2283534).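 Also: TaqMan qRT-PCR signal normalized to ACTB GAPDH and POLR2A housekeeping genes.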 The essentials:
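Differentiated human HepaRG cells in serum-free induction medium were exposed 48 h to chemicals (8 half-log concentrations, top 100 uM, 0.5% DMSO). TIMP1 mRNA was quantified by TaqMan qRT-PCR, normalized to ACTB/GAPDH/POLR2A; bidirectional fit versus DMSO.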

Read-out in assay [16]: Tumor necrosis factor receptor 1 (TNFRSF1A), TNFRSF1A (gene 7132)
In words: LTEA_HepaRG_TNFRSF1A: Life Technologies and Expression Analysis (LTEA) Assay for Tumor necrosis factor receptor 1 (TNFRSF1A) using HepaRG (AID 2283535). The essentials:
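Differentiated human HepaRG cells were exposed in duplicate for 48 h in serum-free induction medium to eight concentrations (top 100 uM, half-log steps, 0.5% DMSO). TNFRSF1A mRNA was quantified by qRT-PCR, normalized to ACTB, GAPDH and POLR2A, then fitted bidirectionally against DMSO.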

Read-out in assay [17]: succinate dehydrogenase complex iron sulfur subunit B (SDHB), SDHB (gene 6390)
Nature of the assay: LTEA_HepaRG_SDHB: Life Technologies and Expression Analysis (LTEA) Assay for succinate dehydrogenase complex iron sulfur subunit B (SDHB) using HepaRG (AID 2283528). In a few lines:
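HepaRG, 48 h exposure, 8-pt half-log series from 100 uM in 0.5% DMSO, duplicates. Readout: SDHB mRNA by Fluidigm qRT-PCR vs housekeeping genes; bidirectional fit relative to DMSO.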

Read-out in assay [18]: solute carrier (SLC22A1), SLC22A1 (gene 6580)
In words: LTEA_HepaRG_SLC22A1: Life Technologies and Expression Analysis (LTEA) Assay for solute carrier (SLC22A1) using HepaRG (AID 2283524). In a few lines:
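Human HepaRG cells were plated 48 h, switched to serum-free induction medium, then exposed in duplicate for 48 h to 8-point half-log series from 100 uM in 0.5% DMSO. SLC22A1 mRNA measured by qRT-PCR, normalized to ACTB/GAPDH/POLR2A, fitted bidirectionally versus DMSO.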

Calls of active or inactive are those of the source. The calls were made as follows: active = hit-call score of the fitted dose curve at least 0.9, where 1 is the maximum; inactive = score below 0.9.

Nuclear factor erythroid 2-related factor 2 (Homo sapiens), sequence (Q16236 whole entry, looked up): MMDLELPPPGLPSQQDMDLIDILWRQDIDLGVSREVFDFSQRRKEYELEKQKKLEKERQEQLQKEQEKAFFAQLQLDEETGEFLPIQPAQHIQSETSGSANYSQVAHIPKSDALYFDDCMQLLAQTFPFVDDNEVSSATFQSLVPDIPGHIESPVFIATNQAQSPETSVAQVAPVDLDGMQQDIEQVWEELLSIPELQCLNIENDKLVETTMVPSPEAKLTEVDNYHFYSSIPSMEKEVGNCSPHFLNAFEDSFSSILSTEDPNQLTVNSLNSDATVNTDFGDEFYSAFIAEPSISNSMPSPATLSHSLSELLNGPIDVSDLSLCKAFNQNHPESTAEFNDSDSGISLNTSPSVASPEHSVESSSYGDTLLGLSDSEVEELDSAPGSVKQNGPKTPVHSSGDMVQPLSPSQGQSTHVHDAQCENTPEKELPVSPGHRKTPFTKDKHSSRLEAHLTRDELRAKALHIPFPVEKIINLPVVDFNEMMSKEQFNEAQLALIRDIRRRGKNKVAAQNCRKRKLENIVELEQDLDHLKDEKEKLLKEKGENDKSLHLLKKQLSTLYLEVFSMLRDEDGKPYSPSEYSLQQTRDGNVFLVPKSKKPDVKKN
Signal transducer and activator of transcription 3 (Homo sapiens), sequence (P40763 whole entry, looked up): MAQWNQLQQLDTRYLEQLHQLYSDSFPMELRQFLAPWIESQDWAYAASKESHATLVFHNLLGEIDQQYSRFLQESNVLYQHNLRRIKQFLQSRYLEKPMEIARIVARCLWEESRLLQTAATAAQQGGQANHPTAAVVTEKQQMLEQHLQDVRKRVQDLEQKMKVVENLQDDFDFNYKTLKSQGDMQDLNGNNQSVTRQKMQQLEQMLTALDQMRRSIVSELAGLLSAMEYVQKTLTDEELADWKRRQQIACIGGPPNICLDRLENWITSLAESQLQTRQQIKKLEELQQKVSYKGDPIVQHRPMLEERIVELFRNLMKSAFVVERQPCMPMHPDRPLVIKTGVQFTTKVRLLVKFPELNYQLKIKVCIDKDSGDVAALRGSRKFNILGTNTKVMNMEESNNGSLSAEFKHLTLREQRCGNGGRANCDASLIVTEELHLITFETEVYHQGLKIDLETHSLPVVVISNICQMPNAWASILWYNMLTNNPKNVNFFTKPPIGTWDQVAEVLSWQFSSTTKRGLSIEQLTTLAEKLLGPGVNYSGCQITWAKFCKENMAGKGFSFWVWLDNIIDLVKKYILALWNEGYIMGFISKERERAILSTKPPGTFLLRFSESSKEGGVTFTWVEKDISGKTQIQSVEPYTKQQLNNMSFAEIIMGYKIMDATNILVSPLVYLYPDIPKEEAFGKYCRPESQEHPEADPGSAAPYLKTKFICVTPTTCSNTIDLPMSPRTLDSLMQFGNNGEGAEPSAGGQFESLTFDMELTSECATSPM
Nuclear factor NF-kappa-B p105 subunit (Homo sapiens), sequence (P19838 whole entry, looked up): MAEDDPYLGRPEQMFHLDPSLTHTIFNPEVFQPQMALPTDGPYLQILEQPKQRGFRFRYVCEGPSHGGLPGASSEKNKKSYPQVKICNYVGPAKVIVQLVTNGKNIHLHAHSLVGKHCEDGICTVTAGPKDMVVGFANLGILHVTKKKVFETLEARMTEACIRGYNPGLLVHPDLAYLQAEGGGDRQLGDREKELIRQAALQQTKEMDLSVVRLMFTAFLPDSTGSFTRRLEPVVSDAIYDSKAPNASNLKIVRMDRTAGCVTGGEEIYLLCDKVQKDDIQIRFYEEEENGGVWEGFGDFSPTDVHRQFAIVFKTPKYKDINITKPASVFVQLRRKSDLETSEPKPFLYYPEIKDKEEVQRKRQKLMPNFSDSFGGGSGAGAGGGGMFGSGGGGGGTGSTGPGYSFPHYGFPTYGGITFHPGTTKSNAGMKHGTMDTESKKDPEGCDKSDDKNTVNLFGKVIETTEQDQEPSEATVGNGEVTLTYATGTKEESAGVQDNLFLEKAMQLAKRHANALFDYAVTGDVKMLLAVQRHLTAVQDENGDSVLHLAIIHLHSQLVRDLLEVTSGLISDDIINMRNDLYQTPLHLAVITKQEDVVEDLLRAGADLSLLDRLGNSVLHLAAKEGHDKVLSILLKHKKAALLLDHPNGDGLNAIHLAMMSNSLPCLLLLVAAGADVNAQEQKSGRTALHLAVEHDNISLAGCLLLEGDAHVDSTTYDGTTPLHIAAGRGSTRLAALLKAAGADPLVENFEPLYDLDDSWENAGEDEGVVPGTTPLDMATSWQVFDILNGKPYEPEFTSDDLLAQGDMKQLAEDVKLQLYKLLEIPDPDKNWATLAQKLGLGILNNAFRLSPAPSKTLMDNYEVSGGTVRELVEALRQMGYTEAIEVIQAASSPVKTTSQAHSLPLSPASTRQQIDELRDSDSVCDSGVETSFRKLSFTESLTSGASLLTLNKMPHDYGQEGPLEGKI

As to `CS(=O)(=O)c1cc(C(F)(F)F)ccc1C(=O)c1cnoc1C1CC1`, the outcome in [1] is “inactive”; in assay [2], “inactive”; with MYC, MYC (gene 4609) it was “inactive”; in [3], “inactive”; in [4] it was “inactive”; in assay [5] it was “inactive”. The molecule was called inactive in [6], in assay [7], in [8], in assay [9], in assay [10] and in [11]. Besides, the outcome in assay [12] is “inactive”; in [13] it was “inactive”; in [14], “inactive”; in assay [15] it was “inactive”; with TIMP1, TIMP1 (gene 7076) it was “inactive”; in assay [16], “inactive”.

Usually AC50 stands for the concentration giving half of the maximal activity seen. `COc1cc(OC)nc(NC(=O)NS(=O)(=O)c2ncccc2OCC(F)(F)F)n1`: the outcome in assay [1] is “inactive”; in [2], “inactive”; in the assay with MYC, MYC (gene 4609), “inactive”; in assay [3] it was “inactive”; in [4], “inactive”; in assay [6], “inactive”. The molecule was classed as inactive in [7], in [9], in assay [10], in assay [17], in assay [11] and in [13]. Also, the outcome in assay [14] is “inactive”; in assay [15] it was “inactive”; in the assay with TIMP1, TIMP1 (gene 7076) it was “inactive”; in [16] it was “inactive”. The AC50 was 0.129 µM (active) in assay [8] and 9.92 µM (active) in assay [12].

In the case of `CC1(C)CON(Cc2ccccc2Cl)C1=O`, the outcome in assay [1] is “inactive”; in assay [2] it was “inactive”; with MYC, MYC (gene 4609), “inactive”; in assay [3], “inactive”; in assay [6], “inactive”; in assay [7] it was “inactive”. For the same molecule, the result in [8], in assay [9], in assay [10], in assay [11], in [12] and in assay [13] was inactive. Moreover, the outcome is “inactive” in assay [14]; “inactive” in [15]; “inactive” with TIMP1, TIMP1 (gene 7076); “inactive” in assay [16]. Also, the AC50 in [4] is 22.5 µM (active).

As to `Cc1c(COC(=O)[C@@H]2[C@H](/C=C(\Cl)C(F)(F)F)C2(C)C)cccc1-c1ccccc1`, the outcome was “inactive” in [1]; “inactive” in [2]; “inactive” in the assay with MYC, MYC (gene 4609); “inactive” in assay [3]; “inactive” in assay [4]; “inactive” in [6]. Further, the molecule was called inactive in assay [7], in assay [18], in assay [8], in [9], in [10] and in assay [11]. Besides, the outcome was “inactive” in [12]; “inactive” in assay [13]; “inactive” in assay [14]; “inactive” in assay [15]; “inactive” in the assay with TIMP1, TIMP1 (gene 7076); “inactive” in assay [16].
